Screening data deposited in PubChem by National Center for Advancing Translational Sciences (NCATS).
SARS PLP yeast: qHTS of Yeast-based Assay for SARS-CoV PLP. S. cerevisiae expressing SARS-CoV PLpro, growth rescue. Potency, µM (highest dose often 32.9 µM), actives largely listed as activators. hit rate 0.19% among 330,000. AID 485353, 2010; calls by dose curve; also: nearly all actives have a fitted effect of over 55% in size
CHX counter: Cycloheximide Counterscreen for Small Molecule Inhibitors of Shiga Toxin | cell reporter, cycloheximide protein synthesis inhibition counterscreen | max response, % | hit rate 12% among 300,000 | AID 2314, 2010; in the data active = max response mostly above about 13%, no sharp cut-off; inactive = mostly below about 14%; also: read at 38.3 µM for the half of the compounds with a filed dose
AmpC inh no detg: qHTS Inhibitors of AmpC Beta-Lactamase (assay without detergent); AmpC nitrocefin hydrolysis, absorbance 480 nm, 0.0001% Triton; Potency, µM (highest dose often 57.1 µM), most hits filed as inhibitors; hit rate 0.52% among 330,000; AID 485341, 2010; also: nearly all actives have a fitted effect of over 20% in size
Target sequence (P00811 whole entry, looked up): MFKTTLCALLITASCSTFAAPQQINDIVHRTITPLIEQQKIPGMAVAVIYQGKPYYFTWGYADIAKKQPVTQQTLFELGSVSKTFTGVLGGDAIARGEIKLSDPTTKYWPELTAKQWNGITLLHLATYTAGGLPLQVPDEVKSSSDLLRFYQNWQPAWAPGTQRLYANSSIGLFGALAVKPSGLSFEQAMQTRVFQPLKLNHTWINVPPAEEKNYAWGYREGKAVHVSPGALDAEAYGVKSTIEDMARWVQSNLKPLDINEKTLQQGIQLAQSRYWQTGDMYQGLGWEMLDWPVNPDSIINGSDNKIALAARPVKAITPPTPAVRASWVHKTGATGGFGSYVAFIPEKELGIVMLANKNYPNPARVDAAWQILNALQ
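20 mM phosphate pH 7.0 + 0.01% (detergent screen) or 0.0001% Triton X-100; 5.3 nM AmpC reagent; cpd preinc 15 min RT; nitrocefin (800 uM stock) to start; A480 q20 s × 4 min; Activity was normalised to no-enzyme and no-compound control wells.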
AMA1 RON2 block: qHTS for Inhibitors of AMA1-RON; Towards Development of Antimalarial Drug Lead: Primary Screen | AlphaScreen AMA1-biotinylated RON2 peptide binding | Potency, µM (doses to about 58.2 µM), usual class: inhibitors | hit rate 0.2% among 360,000 | Plasmodium falciparum AMA1 (3D7) - RON2 peptide interaction; also: nearly all actives have a fitted effect of over 45% in size
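AMA1 (3D7) with his tag at 25 nM final met compounds first, then biotinylated RON2 peptide at 25 nM; detection used donor plus acceptor beads, 10 µg/mL apiece, read by AlphaScreen after 30 min at room temperature.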
Shiga inhibitor: A qHTS for Small Molecule Inhibitors of Shiga Toxin. Vero cells, Shiga toxin protein synthesis inhibition reporter. inhibition, % at 38.7 µM. hit rate 9.2% among 290,000; in the data active = inhibition mostly above about 28%, no sharp cut-off; inactive = mostly below about 43%
AmpC detergent: qHTS Inhibitors of AmpC Beta-Lactamase (assay with detergent); Potency, µM (series often up to 114 µM), actives largely listed as inhibitors; P00811; hit rate 0.041% among 370,000; AmpC hydrolysis of nitrocefin, absorbance 480 nm, 0.01% Triton; also: nearly all actives have a fitted effect of over 25% in size
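AmpC (5.3 nM in the dispensed reagent) in 20 mM phosphate pH 7.0 with 0.01% (detergent screen) or 0.0001% Triton X-100 was preincubated with compounds for 15 min at room temperature. Nitrocefin was then added from an 800 uM solution, and hydrolysis was followed at 480 nm.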
Each line names hits and unclear results; the compound was inactive in the other large screens. Shown is part of a subset that was picked to be rich in hits. Unless noted, calls follow the shape of the dose curve; as a rule, active = well fitted curve in the direction sought with a large enough effect; inconclusive = small, poorly fitted or top-dose-only effect, or another doubt; inactive = no such curve, though single readings can be large; an effect the other way counts as inactive or inconclusive.

CCn1c(C)nc2cc(C(N)=O)ccc21	AmpC detergent inconclusive
COc1ccc(CCNC2=C(Cl)C(=O)N(CCc3ccccc3)C2=O)cc1OC	none
Cn1ccnc1SCc1cccc([N+](=O)[O-])c1	none
COc1cccc(Oc2nccc(N(C)C)c2C#N)c1	CHX counter 15.5, Shiga inhibitor 38.7
O=C(Nc1nnc(SCc2ccc(F)cc2)s1)c1cccnc1Cl	CHX counter 17.7, AmpC detergent inconclusive
COc1ccc2cc(-c3nc4ccccc4n3C)c(=O)oc2c1	CHX counter 41, Shiga inhibitor 67
O=C(Nc1cccc(-c2nc3ncccc3o2)c1)c1sc2ccccc2c1Cl	AmpC detergent inconclusive
O=C(OCc1nnc(-c2ccc(Cl)cc2)o1)C12CC3CC(CC(O)(C3)C1)C2	CHX counter 39, Shiga inhibitor 118
COc1ccc(NC(=O)c2ccc(NC(=O)COC(=O)CC(NC(=O)c3ccccc3Cl)c3ccccc3)cc2)cc1 (centres undefined)	CHX counter 21.6, AmpC detergent inconclusive
CC(C)C(=O)N1CCN(c2ccc(NC(=O)c3ccco3)cc2Cl)CC1	AmpC detergent inconclusive
O=C(Nc1nc2ccc(SC(F)F)cc2s1)c1ccc(NS(=O)(=O)c2ccc(F)c(F)c2)cc1	CHX counter 41, Shiga inhibitor 79
O=C(CCN1CCc2ccccc21)c1ccc2c(c1)OCCO2	CHX counter 26, AMA1 RON2 block inconclusive, AmpC detergent inconclusive
c1ccc(-c2nnc(CN3CCCc4ccccc43)o2)cc1	CHX counter 16, AmpC detergent inconclusive
O=C1CC(c2ccc3c(c2)OCO3)Sc2nc3ccccc3n21 (centres undefined)	CHX counter 51, Shiga inhibitor 106
CC(C)(C)NC(=O)C(c1cccs1)N(C(=O)c1csnn1)c1cccc(F)c1 (centres undefined)	none
O=C(CN1CC(=O)Oc2ccccc21)OCC(=O)c1ccc(Br)cc1	none (no result: SARS PLP yeast, CHX counter, AmpC inh no detg, Shiga inhibitor, AmpC detergent)
CCOc1ccc(-c2ccc(SCC(=O)Nc3nnc(C)s3)nn2)cc1	none
CCOC(=O)CSc1nc(-c2ccncc2)ccc1C#N	CHX counter 37, Shiga inhibitor 87
CC1(C)CC(NC(=O)c2c(N)no[n+]2[O-])CC(C)(C)N1	none
COc1cc(CN2CCN(CCCSc3cc(C(C)(C)C)c(O)c(C(C)(C)C)c3)CC2)cc(OC)c1OC	none (no result: SARS PLP yeast, AmpC inh no detg, AMA1 RON2 block, AmpC detergent)
COc1ccc(C(=O)NCC2OCCc3ccccc32)c(O)c1 (centres undefined)	CHX counter 23, Shiga inhibitor 47
Cc1ccc(NC(=O)CSc2nccn2Cc2ccco2)c(C)c1	CHX counter 52, Shiga inhibitor 61
CC(=C\c1ccccc1)/C=C1/SC(=S)N(C(C(=O)O)C(C)C)C1=O (centres undefined)	AmpC detergent inconclusive
Cc1ccc(N2C(=O)N3[C@H](c4ccc(Cl)cc4)[C@@H]4C(=O)N(C5CCCCC5)C(=O)[C@@H]4[C@]3(Cc3ccccc3)C2=O)cc1	CHX counter 9.7, Shiga inhibitor 19.3
CSc1nnc(N2C(=O)C(O)=C(C(=O)c3ccco3)C2c2ccc(F)cc2)s1 (centres undefined)	CHX counter 28
CCOC(=O)c1sc2nc3c(cc2c1N)COC(C)(CC)C3 (centres undefined)	CHX counter 41
CCC(C)NC(=O)c1ccc(COc2ccccc2Cl)cc1 (centres undefined)	CHX counter 15.4
COc1ccc(C(=O)C=CNNC(=O)c2ccc(Cl)cc2)cc1	CHX counter 16 (no result: Shiga inhibitor)
O=C(NCc1cccc(C(F)(F)F)c1)c1cc(Cl)cc(Cl)c1	none
Cc1ccccc1NCc1ccc([N+](=O)[O-])s1	CHX counter 14.0
O=c1c2ccccc2c(/C=N/n2cnnc2)c(O)n1-c1ccccc1	AMA1 RON2 block inconclusive
NC(=O)c1ccc(NCc2ccco2)c([N+](=O)[O-])c1	CHX counter 17.0
CCOC(=O)C(Cc1c[nH]c2cc([N+](=O)[O-])ccc12)(NC(C)=O)C(=O)OCC	none (no result: SARS PLP yeast, CHX counter, AmpC inh no detg, Shiga inhibitor, AmpC detergent)
Cc1ccc(-c2nn(C)c(=O)c3ccccc23)cc1S(=O)(=O)NCCN1CCOCC1	AmpC detergent inconclusive
O=C(CNc1c(Br)cc(Br)cc1Br)NN=C1CCCCC1	none (no result: AMA1 RON2 block)
